From ChEMBL document CHEMBL1961873, “Compounds: GSK PKIS; Assays: Nanosyn kinase panel” (2012)

Experiments:
[1] = molecular target: Protein kinase C gamma type (Homo sapiens) (UniProt P05129); conditions: at 1 µM;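 note: each value is an averaged percent inhibition of the enzyme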
[2] = molecular target: T1, Protein kinase C iota type (Homo sapiens) (UniProt P41743); conditions: at 0.1 µM
T1 sequence (whole entry): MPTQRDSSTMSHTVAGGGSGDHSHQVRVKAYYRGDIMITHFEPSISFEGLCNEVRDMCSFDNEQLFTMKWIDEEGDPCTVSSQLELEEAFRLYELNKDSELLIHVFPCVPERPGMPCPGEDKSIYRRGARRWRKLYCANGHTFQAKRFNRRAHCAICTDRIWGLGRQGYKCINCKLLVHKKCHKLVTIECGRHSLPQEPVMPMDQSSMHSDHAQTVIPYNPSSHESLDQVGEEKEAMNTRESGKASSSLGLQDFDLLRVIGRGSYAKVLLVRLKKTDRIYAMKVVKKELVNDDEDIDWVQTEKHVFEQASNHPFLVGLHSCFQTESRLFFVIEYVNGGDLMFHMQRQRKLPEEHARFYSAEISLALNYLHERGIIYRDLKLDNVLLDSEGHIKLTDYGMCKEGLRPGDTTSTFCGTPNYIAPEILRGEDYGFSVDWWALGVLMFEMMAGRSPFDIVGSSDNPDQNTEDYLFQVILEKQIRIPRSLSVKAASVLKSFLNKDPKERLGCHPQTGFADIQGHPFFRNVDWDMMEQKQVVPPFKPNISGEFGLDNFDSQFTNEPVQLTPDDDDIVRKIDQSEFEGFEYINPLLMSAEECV

[3] = molecular target: T1, Protein kinase C iota type (Homo sapiens); conditions: at 1 µM
[4] = molecular target: Protein kinase C theta type (Homo sapiens) (UniProt Q04759); conditions: at 0.1 µM
Sequence of Protein kinase C theta type (Homo sapiens) (Q04759 whole entry, looked up): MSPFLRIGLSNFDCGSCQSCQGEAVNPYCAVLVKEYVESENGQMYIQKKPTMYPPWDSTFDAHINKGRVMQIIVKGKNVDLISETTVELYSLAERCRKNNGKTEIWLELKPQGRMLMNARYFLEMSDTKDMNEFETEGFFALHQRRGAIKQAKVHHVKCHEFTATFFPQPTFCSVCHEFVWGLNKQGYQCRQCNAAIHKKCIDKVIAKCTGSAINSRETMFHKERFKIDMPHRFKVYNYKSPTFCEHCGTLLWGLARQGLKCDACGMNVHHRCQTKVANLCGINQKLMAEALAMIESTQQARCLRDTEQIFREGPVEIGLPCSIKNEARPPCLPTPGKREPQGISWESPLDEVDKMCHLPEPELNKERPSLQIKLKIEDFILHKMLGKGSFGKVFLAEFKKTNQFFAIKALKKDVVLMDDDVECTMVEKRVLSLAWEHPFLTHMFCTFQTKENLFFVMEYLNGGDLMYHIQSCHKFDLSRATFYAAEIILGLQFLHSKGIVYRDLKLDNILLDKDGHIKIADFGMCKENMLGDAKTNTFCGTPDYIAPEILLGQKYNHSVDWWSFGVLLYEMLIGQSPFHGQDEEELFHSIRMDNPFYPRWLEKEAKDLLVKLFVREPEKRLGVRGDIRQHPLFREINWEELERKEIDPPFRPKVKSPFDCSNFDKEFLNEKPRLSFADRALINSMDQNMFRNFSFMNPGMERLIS

[5] = molecular target: Protein kinase C theta type (Homo sapiens) (UniProt Q04759); conditions: at 1 µM
[6] = molecular target: Protein kinase C beta type (Homo sapiens) (UniProt P05771); conditions: at 0.1 µM
Sequence of Protein kinase C beta type (Homo sapiens) (P05771 2-671 limits assumed): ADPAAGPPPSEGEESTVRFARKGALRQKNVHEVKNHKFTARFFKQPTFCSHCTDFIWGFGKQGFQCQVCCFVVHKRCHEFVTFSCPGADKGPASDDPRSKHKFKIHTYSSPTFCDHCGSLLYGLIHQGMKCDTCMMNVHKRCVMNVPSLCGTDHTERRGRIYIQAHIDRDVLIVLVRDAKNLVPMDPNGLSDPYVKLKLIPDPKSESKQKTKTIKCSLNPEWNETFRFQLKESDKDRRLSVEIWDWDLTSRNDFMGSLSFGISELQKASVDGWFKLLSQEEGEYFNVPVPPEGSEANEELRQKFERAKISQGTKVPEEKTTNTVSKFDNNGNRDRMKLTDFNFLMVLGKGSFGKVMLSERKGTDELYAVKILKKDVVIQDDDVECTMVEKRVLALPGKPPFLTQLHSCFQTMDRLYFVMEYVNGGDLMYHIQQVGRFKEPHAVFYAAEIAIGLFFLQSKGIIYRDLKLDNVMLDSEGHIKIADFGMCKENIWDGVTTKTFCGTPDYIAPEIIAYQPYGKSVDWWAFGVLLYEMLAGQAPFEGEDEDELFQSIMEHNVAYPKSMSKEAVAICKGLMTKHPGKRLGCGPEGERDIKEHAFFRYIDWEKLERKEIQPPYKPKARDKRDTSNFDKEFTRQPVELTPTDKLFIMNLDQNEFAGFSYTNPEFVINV

[7] = molecular target: Protein kinase C beta type (Homo sapiens) (UniProt P05771); conditions: at 1 µM
[8] = molecular target: T2, Serine/threonine-protein kinase D1 (Homo sapiens) (UniProt Q15139); conditions: at 0.1 µM
T2 sequence (whole entry): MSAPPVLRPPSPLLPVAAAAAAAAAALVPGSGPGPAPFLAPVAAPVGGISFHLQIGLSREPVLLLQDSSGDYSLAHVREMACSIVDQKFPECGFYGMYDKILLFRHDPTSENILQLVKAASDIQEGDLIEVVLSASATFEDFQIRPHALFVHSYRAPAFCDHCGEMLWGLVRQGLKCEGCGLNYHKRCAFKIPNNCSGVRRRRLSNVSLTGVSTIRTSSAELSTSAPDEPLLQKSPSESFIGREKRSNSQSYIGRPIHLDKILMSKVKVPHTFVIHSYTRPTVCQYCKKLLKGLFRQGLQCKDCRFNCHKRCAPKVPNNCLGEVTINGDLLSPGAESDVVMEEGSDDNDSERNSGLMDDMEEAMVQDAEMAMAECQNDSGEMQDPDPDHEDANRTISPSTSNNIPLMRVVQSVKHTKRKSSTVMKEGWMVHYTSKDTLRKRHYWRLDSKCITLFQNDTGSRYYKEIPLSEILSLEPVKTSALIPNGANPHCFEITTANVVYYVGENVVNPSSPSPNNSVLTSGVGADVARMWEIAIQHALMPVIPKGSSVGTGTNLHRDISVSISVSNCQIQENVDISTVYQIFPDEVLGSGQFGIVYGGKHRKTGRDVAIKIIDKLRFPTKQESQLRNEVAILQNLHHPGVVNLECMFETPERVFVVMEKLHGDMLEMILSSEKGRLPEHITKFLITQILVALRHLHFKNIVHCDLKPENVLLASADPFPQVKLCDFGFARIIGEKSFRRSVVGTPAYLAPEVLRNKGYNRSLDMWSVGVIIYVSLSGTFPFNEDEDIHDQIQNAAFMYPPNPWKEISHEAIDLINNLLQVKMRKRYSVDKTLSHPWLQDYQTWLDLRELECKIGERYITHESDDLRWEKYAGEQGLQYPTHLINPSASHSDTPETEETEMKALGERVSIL

[9] = molecular target: T2, Serine/threonine-protein kinase D1 (Homo sapiens); conditions: at 1 µM
[10] = molecular target: T3, Serine/threonine-protein kinase D2 (Homo sapiens) (UniProt Q9BZL6); conditions: at 0.1 µM
T3 sequence (whole entry): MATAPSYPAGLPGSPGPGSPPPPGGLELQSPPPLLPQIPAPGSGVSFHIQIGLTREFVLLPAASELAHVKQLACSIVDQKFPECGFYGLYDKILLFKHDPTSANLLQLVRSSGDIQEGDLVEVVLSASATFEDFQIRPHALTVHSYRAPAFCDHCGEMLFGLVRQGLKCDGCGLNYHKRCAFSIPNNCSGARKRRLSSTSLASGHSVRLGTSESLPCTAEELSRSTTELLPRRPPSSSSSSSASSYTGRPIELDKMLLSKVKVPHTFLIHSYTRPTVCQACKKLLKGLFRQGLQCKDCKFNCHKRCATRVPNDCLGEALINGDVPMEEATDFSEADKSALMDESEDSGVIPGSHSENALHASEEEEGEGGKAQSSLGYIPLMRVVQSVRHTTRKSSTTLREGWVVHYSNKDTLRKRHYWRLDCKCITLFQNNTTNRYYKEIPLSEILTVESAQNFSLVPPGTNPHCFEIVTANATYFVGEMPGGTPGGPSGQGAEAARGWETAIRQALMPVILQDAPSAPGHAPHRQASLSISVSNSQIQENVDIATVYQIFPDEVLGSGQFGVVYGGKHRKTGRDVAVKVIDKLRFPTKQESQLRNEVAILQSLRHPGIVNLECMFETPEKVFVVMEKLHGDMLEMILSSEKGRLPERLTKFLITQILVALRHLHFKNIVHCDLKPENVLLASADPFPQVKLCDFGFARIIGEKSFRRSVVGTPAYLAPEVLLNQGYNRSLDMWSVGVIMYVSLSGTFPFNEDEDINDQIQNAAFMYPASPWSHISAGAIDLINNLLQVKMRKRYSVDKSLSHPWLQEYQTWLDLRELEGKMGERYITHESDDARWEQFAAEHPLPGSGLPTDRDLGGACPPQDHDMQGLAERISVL

[11] = molecular target: T3, Serine/threonine-protein kinase D2 (Homo sapiens); conditions: at 1 µM
[12] = molecular target: T4, Serine/threonine-protein kinase D3 (Homo sapiens) (UniProt O94806); conditions: at 0.1 µM
T4 sequence (whole entry): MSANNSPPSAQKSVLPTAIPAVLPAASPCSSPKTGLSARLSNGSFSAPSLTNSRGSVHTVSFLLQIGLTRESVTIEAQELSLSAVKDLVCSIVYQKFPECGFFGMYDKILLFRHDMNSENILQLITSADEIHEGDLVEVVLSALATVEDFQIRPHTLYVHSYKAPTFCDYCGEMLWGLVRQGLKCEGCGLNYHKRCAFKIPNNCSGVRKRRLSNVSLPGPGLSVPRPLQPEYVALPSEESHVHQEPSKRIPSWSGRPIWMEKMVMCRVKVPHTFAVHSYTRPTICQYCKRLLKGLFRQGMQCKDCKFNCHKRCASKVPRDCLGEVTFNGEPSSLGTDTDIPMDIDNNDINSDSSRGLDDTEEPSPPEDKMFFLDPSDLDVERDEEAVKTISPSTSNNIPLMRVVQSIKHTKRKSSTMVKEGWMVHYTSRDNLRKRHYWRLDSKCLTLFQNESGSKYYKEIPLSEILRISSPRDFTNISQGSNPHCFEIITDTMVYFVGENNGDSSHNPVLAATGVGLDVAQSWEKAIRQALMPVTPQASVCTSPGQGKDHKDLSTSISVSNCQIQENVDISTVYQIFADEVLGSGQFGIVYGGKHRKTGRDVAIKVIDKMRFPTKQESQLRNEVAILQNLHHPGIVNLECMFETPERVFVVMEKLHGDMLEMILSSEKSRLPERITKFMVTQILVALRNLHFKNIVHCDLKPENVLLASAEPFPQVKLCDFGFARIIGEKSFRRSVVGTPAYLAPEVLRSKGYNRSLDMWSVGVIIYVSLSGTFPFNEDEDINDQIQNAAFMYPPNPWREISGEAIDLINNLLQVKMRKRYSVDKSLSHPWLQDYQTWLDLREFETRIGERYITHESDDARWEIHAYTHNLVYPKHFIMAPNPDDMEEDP

[13] = molecular target: T4, Serine/threonine-protein kinase D3 (Homo sapiens); conditions: at 1 µM
[14] = molecular target: T5, cGMP-dependent protein kinase 1 (Homo sapiens) (UniProt Q13976); conditions: at 0.1 µM
T5 sequence (whole entry): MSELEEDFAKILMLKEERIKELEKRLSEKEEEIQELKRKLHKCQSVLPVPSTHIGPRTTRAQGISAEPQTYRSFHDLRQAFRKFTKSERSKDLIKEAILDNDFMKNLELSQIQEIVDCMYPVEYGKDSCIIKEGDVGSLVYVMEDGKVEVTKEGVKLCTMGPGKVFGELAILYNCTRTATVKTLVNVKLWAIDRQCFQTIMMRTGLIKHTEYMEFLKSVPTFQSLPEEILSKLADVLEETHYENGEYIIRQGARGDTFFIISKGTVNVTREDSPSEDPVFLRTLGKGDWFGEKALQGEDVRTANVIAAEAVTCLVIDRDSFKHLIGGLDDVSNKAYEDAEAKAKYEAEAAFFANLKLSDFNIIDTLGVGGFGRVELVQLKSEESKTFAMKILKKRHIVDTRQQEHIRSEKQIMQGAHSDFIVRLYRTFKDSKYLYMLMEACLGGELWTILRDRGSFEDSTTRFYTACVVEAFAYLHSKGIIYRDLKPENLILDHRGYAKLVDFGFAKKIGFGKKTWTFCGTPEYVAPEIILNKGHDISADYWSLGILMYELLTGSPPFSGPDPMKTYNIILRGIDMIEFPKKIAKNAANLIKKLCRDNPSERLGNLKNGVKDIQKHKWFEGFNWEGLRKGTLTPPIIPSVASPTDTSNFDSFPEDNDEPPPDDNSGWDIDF

[15] = molecular target: T5, cGMP-dependent protein kinase 1 (Homo sapiens); conditions: at 1 µM
[16] = molecular target: T6, cGMP-dependent protein kinase 2 (Homo sapiens) (UniProt Q13237); conditions: at 0.1 µM
T6 sequence (whole entry): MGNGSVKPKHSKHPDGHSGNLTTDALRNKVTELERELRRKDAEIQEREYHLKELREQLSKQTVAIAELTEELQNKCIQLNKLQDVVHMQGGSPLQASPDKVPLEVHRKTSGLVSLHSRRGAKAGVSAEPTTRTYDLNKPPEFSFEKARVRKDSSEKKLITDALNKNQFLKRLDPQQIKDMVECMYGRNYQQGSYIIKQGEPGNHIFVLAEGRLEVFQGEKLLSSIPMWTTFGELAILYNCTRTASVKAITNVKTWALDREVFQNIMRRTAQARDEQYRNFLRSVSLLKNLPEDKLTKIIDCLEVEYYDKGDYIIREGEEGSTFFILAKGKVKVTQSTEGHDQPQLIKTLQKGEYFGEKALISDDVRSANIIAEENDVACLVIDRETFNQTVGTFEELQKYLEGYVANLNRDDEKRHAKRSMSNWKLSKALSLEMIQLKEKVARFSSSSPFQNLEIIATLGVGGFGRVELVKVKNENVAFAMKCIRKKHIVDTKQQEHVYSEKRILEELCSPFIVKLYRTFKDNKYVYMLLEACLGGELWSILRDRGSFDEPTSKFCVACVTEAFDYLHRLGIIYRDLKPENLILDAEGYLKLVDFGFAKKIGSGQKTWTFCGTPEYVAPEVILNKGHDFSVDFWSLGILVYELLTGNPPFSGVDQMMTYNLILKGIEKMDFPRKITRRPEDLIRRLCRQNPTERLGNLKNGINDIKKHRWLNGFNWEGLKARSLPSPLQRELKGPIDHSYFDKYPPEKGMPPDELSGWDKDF

[17] = molecular target: T6, cGMP-dependent protein kinase 2 (Homo sapiens); conditions: at 1 µM
[18] = molecular target: T7, cAMP-dependent protein kinase catalytic subunit PRKX (Homo sapiens) (UniProt P51817); conditions: at 0.1 µM
T7 sequence (whole entry): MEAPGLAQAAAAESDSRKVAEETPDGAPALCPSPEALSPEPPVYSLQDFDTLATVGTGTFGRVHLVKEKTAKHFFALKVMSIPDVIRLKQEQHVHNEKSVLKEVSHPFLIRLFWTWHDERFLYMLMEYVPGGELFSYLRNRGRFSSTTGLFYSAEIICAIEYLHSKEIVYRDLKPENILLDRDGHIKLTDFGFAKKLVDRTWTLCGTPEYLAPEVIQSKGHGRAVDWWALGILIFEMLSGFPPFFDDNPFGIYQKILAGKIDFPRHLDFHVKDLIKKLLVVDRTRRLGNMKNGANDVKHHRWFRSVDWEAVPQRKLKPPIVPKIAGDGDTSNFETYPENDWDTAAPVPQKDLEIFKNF

[19] = molecular target: T7, cAMP-dependent protein kinase catalytic subunit PRKX (Homo sapiens); conditions: at 1 µM
[20] = molecular target: Rho-associated protein kinase 1 (Homo sapiens) (UniProt Q13464); conditions: at 0.1 µM;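 note: values are mean percent inhibition of ROCK1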
Sequence of Rho-associated protein kinase 1 (Homo sapiens) (Q13464 2-1354 limits assumed): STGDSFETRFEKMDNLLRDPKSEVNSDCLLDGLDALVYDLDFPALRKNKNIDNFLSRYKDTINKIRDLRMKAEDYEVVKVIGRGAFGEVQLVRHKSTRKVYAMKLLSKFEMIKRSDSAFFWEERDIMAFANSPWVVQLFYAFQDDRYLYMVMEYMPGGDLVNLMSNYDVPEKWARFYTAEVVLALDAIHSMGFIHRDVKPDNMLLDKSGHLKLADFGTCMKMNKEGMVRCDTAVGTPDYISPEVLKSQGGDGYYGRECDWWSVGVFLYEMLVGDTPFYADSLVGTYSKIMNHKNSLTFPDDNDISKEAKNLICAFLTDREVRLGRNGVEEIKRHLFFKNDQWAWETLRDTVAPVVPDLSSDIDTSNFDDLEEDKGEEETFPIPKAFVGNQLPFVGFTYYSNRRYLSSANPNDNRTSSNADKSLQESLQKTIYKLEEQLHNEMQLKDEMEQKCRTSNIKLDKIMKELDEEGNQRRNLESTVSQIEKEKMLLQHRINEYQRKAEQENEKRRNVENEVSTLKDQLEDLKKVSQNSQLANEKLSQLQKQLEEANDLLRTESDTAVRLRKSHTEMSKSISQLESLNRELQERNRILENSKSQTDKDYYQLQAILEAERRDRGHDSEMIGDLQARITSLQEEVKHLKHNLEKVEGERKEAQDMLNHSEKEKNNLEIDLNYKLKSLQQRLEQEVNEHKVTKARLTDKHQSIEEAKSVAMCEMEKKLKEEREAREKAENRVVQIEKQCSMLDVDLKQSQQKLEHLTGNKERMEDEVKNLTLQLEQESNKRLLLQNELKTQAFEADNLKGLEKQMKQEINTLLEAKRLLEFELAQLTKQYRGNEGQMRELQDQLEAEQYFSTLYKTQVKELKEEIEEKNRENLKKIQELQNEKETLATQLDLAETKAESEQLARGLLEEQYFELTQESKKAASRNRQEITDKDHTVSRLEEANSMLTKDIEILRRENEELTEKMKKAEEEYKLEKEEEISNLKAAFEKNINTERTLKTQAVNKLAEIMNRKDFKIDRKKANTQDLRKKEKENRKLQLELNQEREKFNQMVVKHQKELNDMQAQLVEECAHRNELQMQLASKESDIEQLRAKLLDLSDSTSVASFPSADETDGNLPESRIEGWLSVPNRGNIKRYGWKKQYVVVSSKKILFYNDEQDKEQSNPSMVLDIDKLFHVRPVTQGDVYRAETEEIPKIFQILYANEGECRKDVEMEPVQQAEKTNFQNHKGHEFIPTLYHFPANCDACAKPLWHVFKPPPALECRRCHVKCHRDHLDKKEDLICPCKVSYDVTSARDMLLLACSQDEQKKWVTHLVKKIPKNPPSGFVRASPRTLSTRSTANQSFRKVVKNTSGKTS

| Compound | inhibition [1] [%] | inhibition [2] [%] | inhibition [3] [%] | inhibition [4] [%] | inhibition [5] [%] | inhibition [6] [%] | inhibition [7] [%] | inhibition [8] [%] | inhibition [9] [%] | inhibition [10] [%] | inhibition [11] [%] | inhibition [12] [%] | inhibition [13] [%] | inhibition [14] [%] | inhibition [15] [%] | inhibition [16] [%] | inhibition [17] [%] | inhibition [18] [%] | inhibition [19] [%] | inhibition [20] [%] |
| --- | --- | --- | --- | --- | --- | --- | --- | --- | --- | --- | --- | --- | --- | --- | --- | --- | --- | --- | --- | --- |
| NS(=O)(=O)c1ccc(Nc2cc(-c3cccc(O)c3)n[nH]2)cc1 | 5.97 | 2.37 | 3.83 | 3.09 | 3.2 | 1.35 | 3.75 | 4.8 | 11.4 | 5.45 | 7.41 | 6.55 | 8.42 | 5.01 | 5.23 | 3.66 | 5.03 | 3.04 | 2.25 | 1.47 |
| CCn1c(-c2nonc2N)nc2ccc(F)cc21 | 5.71 | 2.23 | 1.51 | 4.58 | 6.97 | 1.15 | 4.26 | 4.58 | 6.64 | 5.68 | 5.33 | 6.8 | 6.49 | 3.97 | 14.5 | 8.14 | 41.4 | 3.36 | 6.51 | 2.21 |
| NC(=O)c1sc(-n2cnc3ccccc32)cc1OCc1ccccc1Br | 3.85 | 1.56 | -0.46 | 1.86 | 2.63 | 1.02 | 2.96 | 5.36 | 9.59 | 7.73 | 6.86 | 5.8 | 8.54 | 3.41 | 5.69 | 3.61 | 5.73 | 3.19 | 5.64 | 2.06 |
